Data taken from ChEMBL document CHEMBL1961873, “Compounds: GSK PKIS; Assays: Nanosyn kinase panel” (2012).
Values joined by “and” are separate entries in the source; they are usually repeats but may differ in a detail not shown here. Identical values can stand only once.

Columns and labels:
[1] = target: T1, Tyrosine-protein kinase receptor TYRO3 (Homo sapiens) (UniProt Q06418); settings: at 1 µM
T1 sequence (whole entry): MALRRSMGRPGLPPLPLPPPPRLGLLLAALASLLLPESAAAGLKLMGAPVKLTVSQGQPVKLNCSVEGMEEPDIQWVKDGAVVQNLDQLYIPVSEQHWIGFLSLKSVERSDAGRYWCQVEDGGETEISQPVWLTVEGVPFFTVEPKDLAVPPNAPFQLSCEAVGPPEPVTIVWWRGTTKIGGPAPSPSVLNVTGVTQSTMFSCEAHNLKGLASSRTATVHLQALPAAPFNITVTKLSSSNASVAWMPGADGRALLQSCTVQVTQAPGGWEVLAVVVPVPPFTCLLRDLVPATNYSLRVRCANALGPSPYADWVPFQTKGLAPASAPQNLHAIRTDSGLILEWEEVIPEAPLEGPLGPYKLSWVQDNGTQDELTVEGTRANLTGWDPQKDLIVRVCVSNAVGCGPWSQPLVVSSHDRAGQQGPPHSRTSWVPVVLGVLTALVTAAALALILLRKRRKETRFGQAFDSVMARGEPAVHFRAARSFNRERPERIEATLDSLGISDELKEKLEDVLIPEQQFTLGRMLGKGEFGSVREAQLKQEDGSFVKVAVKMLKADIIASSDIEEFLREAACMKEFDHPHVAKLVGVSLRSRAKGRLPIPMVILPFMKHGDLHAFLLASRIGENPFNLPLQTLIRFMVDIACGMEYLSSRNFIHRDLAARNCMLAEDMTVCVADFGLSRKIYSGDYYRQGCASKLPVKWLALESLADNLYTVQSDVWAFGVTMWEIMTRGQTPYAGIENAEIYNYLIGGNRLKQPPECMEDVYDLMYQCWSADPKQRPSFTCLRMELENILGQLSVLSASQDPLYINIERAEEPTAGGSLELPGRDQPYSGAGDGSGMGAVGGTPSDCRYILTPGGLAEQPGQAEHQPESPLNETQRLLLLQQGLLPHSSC

[2] = target: Tyrosine-protein kinase Yes (Homo sapiens) (UniProt P07947); settings: at 0.1 µM
[3] = target: Tyrosine-protein kinase Yes (Homo sapiens) (UniProt P07947); settings: at 1 µM
[4] = target: T2, Tyrosine-protein kinase ZAP-70 (Homo sapiens) (UniProt P43403); settings: at 0.1 µM
T2 sequence (whole entry): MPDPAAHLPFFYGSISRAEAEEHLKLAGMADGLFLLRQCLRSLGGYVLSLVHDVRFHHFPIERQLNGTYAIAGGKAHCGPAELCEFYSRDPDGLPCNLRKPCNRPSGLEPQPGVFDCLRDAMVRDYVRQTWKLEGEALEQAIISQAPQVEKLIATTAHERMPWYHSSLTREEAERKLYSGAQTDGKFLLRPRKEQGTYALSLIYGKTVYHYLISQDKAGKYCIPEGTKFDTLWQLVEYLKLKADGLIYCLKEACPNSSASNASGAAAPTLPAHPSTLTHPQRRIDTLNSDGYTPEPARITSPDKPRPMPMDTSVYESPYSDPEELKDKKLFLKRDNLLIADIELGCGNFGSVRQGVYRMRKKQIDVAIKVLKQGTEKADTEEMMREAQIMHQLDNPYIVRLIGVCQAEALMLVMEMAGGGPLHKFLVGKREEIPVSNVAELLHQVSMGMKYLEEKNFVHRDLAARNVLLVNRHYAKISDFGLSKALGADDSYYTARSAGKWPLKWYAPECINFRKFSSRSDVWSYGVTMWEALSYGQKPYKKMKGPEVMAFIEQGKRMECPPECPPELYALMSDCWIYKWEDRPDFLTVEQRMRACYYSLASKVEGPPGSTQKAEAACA

[5] = target: T2, Tyrosine-protein kinase ZAP-70 (Homo sapiens); settings: at 1 µM
[6] = target: Serine/threonine-protein kinase B-raf (Homo sapiens) (UniProt P15056); settings: at 0.1 µM
[7] = target: Serine/threonine-protein kinase B-raf (Homo sapiens) (UniProt P15056); settings: at 1 µM
[8] = tested on: Serine/threonine-protein kinase B-raf (Homo sapiens), P15056 [V600E]; settings: at 0.1 µM
[9] = tested on: Serine/threonine-protein kinase B-raf (Homo sapiens), P15056 [V600E]; settings: at 1 µM
[10] = target: RAF proto-oncogene serine/threonine-protein kinase (Homo sapiens) (UniProt P04049); settings: at 0.1 µM
[11] = target: RAF proto-oncogene serine/threonine-protein kinase (Homo sapiens) (UniProt P04049); settings: at 1 µM
[12] = target: T3, Interleukin-1 receptor-associated kinase 4 (Homo sapiens) (UniProt Q9NWZ3); settings: at 0.1 µM
T3 sequence (whole entry): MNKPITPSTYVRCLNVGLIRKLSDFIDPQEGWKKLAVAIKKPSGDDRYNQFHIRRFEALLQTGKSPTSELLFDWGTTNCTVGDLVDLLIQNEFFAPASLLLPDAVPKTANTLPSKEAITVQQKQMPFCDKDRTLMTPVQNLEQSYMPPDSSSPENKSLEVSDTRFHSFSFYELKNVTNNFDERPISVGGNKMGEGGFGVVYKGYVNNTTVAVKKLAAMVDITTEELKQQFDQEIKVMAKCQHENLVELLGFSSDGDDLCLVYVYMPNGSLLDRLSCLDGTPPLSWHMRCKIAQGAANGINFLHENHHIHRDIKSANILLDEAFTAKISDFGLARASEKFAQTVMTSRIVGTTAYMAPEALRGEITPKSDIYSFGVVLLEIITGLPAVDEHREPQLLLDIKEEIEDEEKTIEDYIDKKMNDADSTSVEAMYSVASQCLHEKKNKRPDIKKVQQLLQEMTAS

[13] = target: T3, Interleukin-1 receptor-associated kinase 4 (Homo sapiens); settings: at 1 µM
[14] = target: Leucine-rich repeat serine/threonine-protein kinase 2 (Homo sapiens) (UniProt Q5S007); settings: at 0.1 µM
[15] = target: Leucine-rich repeat serine/threonine-protein kinase 2 (Homo sapiens) (UniProt Q5S007); settings: at 1 µM
[16] = tested on: Leucine-rich repeat serine/threonine-protein kinase 2 (Homo sapiens), Q5S007 [G2019S]; settings: at 0.1 µM
[17] = tested on: Leucine-rich repeat serine/threonine-protein kinase 2 (Homo sapiens), Q5S007 [G2019S]; settings: at 1 µM

Leucine-rich repeat serine/threonine-protein kinase 2 (Homo sapiens), Q5S007 [G2019S], sequence (Q5S007 whole entry G2019S): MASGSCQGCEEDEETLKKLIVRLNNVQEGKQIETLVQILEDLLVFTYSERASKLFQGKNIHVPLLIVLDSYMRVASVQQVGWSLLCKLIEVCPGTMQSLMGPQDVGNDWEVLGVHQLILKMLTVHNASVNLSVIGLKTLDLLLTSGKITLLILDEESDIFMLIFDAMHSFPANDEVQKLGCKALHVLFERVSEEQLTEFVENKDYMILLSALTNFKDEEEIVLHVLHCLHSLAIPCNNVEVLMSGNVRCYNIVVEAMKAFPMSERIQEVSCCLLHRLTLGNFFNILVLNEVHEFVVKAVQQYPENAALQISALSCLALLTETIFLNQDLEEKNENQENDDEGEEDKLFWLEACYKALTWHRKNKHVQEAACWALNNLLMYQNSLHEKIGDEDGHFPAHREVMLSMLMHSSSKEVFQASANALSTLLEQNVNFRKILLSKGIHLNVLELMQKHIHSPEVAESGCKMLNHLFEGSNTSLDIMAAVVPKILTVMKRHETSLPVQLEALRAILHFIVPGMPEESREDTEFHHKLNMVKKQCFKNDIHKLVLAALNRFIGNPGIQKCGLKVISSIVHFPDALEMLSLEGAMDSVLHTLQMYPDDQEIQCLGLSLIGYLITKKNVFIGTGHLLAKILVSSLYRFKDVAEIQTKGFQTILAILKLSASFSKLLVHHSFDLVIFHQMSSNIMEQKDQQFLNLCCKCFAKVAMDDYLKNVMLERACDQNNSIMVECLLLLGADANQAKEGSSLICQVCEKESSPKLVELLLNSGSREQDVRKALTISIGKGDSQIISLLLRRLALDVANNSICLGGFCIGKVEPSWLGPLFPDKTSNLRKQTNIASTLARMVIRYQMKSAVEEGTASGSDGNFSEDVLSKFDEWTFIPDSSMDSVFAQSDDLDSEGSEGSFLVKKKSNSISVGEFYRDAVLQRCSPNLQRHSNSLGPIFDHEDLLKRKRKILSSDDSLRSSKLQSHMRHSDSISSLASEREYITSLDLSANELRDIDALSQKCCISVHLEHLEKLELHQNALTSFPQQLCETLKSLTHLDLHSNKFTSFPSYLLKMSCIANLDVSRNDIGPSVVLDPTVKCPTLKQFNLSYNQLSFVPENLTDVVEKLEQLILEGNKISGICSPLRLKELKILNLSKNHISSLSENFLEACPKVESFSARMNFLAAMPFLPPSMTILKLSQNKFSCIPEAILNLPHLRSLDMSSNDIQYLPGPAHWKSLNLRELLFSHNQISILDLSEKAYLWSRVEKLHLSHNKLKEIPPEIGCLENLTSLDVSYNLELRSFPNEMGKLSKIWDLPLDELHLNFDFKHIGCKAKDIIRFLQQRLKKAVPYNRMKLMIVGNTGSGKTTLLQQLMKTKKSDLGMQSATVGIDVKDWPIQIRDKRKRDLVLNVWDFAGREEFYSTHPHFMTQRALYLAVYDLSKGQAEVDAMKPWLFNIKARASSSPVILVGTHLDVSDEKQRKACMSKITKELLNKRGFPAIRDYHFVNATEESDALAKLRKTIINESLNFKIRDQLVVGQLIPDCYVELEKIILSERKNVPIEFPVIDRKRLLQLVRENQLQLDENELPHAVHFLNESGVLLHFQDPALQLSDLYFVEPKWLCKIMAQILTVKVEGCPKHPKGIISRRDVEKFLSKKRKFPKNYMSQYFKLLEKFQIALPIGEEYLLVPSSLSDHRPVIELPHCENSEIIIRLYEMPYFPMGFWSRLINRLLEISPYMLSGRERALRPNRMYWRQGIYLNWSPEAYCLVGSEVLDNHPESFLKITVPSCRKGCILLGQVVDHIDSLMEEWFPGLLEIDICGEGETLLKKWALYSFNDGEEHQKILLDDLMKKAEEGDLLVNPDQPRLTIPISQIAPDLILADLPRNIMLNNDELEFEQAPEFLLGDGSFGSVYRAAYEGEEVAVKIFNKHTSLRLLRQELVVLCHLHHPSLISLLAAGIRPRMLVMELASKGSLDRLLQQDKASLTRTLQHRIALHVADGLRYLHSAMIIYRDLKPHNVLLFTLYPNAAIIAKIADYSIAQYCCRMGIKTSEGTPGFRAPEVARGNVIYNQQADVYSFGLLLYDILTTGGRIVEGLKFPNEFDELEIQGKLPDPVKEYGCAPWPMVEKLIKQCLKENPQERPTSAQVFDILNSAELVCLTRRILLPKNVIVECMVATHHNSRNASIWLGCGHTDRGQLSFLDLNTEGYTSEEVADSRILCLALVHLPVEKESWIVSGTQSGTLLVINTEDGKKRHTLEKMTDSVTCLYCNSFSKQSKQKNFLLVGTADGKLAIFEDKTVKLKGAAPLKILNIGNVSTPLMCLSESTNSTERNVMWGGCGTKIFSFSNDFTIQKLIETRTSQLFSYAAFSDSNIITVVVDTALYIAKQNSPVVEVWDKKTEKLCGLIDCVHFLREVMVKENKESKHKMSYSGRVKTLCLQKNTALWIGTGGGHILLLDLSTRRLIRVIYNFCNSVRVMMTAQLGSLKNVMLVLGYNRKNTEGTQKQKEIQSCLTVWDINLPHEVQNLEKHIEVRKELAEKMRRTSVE
Serine/threonine-protein kinase B-raf (Homo sapiens), sequence (P15056 whole entry): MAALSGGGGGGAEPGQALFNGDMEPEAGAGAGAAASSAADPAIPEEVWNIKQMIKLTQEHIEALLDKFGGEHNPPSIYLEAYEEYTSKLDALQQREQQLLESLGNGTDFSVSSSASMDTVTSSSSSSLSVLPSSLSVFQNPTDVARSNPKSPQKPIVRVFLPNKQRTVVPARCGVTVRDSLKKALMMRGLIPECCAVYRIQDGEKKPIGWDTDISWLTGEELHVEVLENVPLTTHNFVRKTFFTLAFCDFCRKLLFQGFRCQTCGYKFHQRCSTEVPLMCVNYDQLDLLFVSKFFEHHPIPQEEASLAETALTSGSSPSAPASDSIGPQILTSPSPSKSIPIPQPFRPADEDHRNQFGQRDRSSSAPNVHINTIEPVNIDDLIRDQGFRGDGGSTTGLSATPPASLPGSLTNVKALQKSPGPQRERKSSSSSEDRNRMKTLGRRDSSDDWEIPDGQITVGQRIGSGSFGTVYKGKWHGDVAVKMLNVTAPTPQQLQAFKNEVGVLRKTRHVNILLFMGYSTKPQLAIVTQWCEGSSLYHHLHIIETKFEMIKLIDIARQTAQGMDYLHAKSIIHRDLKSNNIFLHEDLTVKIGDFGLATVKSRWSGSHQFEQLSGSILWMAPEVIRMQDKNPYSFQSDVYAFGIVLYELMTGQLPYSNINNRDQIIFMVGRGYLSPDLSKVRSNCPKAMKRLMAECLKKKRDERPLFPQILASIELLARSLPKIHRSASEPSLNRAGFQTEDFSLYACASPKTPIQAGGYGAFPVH
Tyrosine-protein kinase Yes (Homo sapiens), sequence (P07947 2-543 limits assumed): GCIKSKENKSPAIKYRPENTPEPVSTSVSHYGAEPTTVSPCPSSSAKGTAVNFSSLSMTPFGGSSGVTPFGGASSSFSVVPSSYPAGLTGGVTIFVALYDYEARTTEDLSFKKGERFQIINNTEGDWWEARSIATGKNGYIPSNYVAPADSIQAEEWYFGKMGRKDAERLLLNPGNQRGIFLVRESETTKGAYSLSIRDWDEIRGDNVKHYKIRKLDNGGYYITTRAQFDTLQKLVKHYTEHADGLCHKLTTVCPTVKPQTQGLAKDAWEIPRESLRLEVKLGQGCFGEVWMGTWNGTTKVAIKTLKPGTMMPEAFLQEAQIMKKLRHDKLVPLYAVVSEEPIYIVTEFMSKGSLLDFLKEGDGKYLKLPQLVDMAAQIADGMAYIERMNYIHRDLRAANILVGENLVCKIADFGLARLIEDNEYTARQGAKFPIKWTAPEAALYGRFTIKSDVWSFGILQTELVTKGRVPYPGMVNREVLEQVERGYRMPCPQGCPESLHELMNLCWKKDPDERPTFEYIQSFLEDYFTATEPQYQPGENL
Serine/threonine-protein kinase B-raf (Homo sapiens), P15056 [V600E], sequence (P15056 whole entry V600E): as the sequence (P15056 whole entry) above, with V600E counted along it
Leucine-rich repeat serine/threonine-protein kinase 2 (Homo sapiens), sequence (Q5S007 whole entry): as the sequence (Q5S007 whole entry G2019S) above, with S2019G counted along it
RAF proto-oncogene serine/threonine-protein kinase (Homo sapiens), sequence (P04049 whole entry): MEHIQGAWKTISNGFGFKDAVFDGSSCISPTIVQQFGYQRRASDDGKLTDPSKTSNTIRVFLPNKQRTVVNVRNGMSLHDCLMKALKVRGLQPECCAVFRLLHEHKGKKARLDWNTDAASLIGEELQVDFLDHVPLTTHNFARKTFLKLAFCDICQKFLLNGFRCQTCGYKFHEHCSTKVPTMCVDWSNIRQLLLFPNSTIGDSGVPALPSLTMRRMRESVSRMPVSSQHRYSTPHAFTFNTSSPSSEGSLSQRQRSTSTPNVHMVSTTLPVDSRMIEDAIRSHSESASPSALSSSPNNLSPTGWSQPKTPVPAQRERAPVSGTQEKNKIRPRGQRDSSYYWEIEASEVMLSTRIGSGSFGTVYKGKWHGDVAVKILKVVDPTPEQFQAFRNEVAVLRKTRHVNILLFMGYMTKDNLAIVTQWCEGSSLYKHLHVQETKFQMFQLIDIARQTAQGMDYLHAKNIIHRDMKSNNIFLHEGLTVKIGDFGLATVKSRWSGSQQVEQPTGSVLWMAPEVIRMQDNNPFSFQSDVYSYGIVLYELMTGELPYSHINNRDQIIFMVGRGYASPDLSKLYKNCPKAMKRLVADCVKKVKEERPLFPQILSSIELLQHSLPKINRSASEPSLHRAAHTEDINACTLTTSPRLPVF

| Compound | inhibition [1] | inhibition [2] | inhibition [3] | inhibition [4] | inhibition [5] | inhibition [6] | inhibition [7] | inhibition [8] | inhibition [9] | inhibition [10] | inhibition [11] | inhibition [12] | inhibition [13] | inhibition [14] | inhibition [15] | inhibition [16] | inhibition [17] |
| --- | --- | --- | --- | --- | --- | --- | --- | --- | --- | --- | --- | --- | --- | --- | --- | --- | --- |
| Fc1ccc(Nc2nccc(-c3c(-c4ccc(C(F)(F)F)cc4)nn4ncccc34)n2)cc1F | 1.88% | -0.6% | 1.12% | 2.29% | 2.38% | 3.42% | 6.75% | 3.45% | 6.03% | 4.84% | 1.86% | -4.78% | 1.81% | 5.42% | 7.08% | 5.93% | 10.4% |
| COc1cccc(Nc2nccc(-c3cnn4ncccc34)n2)c1 | 21.2% | 3.57% | 20.5% | 2.31% | 11.7% | 5.24% | 31.6% | 4.52% | 30.7% | 2.53% | -1.47% | 0.48% | 11.1% | 9.98% | 21.1% | 13.3% | 54.8% |
| CNC(=O)c1ncccc1Nc1nc(Nc2cc3c(cc2OC)CCCN3C(=O)CN(C)C)nc2[nH]ccc12 | 5.61% | 0.73% | -1.63% | -0.5% | 2.99% | 4.31% | 4.44% | 5.35% | 9.32% | -1.22% | -9.95% | -0.32% | 2.65% | 29.7% | 26.6% | 65.3% | 64.5% |
| CNC(=O)c1sc(-n2cnc3cc(OC)c(OC)cc32)cc1OCc1ccccc1C(F)(F)F | 3.54% | 3.33% | 6.76% | -0.03% | -1.04% | 6.42% | 6.14% | 4.01% | 4.66% | 1.81% | 0.72% | 2.12% | 1.97% | 2.86% | 9.7% | 3.5% | 7.21% |
| CN1CCN(Cc2ccc(-c3cc4ncnc(Nc5ccc(OCc6cccc(F)c6)c(Cl)c5)c4s3)o2)CC1 | 12.4% and 17.4% | 14% and 15.7% | 58.6% and 60.3% | 1.12% and 6.43% | 7.67% and 11.7% | 4.33% and 8.54% | 5.51% and 9.42% | 3.61% and 9.64% | 4.75% and 9.2% | -0.28% and 16.3% | -2.88% and 11.7% | 0.28% and 1.52% | 0.56% and 2.95% | 2.03% and 2.75% | 6.29% and 5.13% | 4.59% and 4.9% | 7.45% and 5.92% |
| COC(=O)Nc1nc2cc(Oc3ccc(NC(=O)Nc4ccccc4)cc3)ccc2[nH]1 | 4.81% | 0.64% | 4.69% | 0.7% | 1.28% | 4.74% | 4.26% | 5.49% | 5% | -5.27% | 17.3% | 2.38% | 0.86% | 3.5% | 6.86% | 3.61% | 4.1% |
| N#Cc1cccc(Nc2ncc(-c3ccccc3)o2)c1 | 6.8% | 2.87% | 17.7% | 0.3% | 1.57% | 3.08% | 3.51% | 3.18% | 4.57% | -1.08% | -0.15% | 2.82% | 0.78% | 1.01% | 2.11% | 1.64% | 4.25% |
| CN1CCC(n2cnc(-c3ccc(F)cc3)c2-c2ccnc(NCCO)n2)CC1 | 5.81% | 2.55% | 8.81% | 2.9% | -0.3% | 5.28% | 8.68% | 4.16% | 8.41% | -1.57% | 1.26% | -1.44% | 1.47% | 3.06% | 4.49% | 4.69% | 5.35% |
| CN1CCC(C(=O)Nc2n[nH]c3nc(-c4ccc(O)cc4)c(Br)cc23)CC1 | 7.08% and 4.86% | 4% and 0.88% | 10.6% and 3.33% | -0.14% and 0.65% | 2.21% and 2.11% | 9.05% and 4.77% | 16% and 14.5% | 9.4% and 4.5% | 13.8% and 8.76% | 13% and -0.38% | 2.83% and -8.49% | 3.04% and 2.37% | 2.24% and 1.33% | -2.84% and -1.67% | 2.03% and 7.36% | -0.31% and 1.49% | 4.77% and 5.48% |
| COc1c(C(N)=O)cc(-c2ccc(Cl)cc2)cc1-c1ccc(S(N)(=O)=O)cc1 | 2.96% | 1.57% | 4.52% | 2.39% | 4.12% | 6.5% | 8.57% | 4.06% | 3.68% | 2.31% | 1.44% | 1.96% | 1.85% | -0.34% | 6.11% | 3.53% | 9.4% |
| O=C(O[C@H]1CN[C@H](C#Cc2cc3ncnc(Nc4ccc5c(cnn5Cc5ccccc5)c4)c3s2)C1)N1CCOCC1 | 1.4% | 1.73% | 23.1% | -4.53% | 2.2% | -0.55% | -2.69% | -0.19% | -0.28% | -0.85% | -1.71% | -1.41% | -0.48% | 1.16% | 4.4% | 3.12% | 4.15% |
| Fc1cccc(COc2ccc(Nc3ncncc3C#Cc3ccccc3)cc2Cl)c1 | 9.44% | 4.11% | 3.65% | 2.29% | 1.11% | 6.77% | 4.45% | 6.66% | 5.53% | -0.3% | 5.17% | 0.71% | 2.43% | 3.65% | 7.01% | 4.05% | 6.17% |
| NS(=O)(=O)c1ccc(N/N=C2\C(=O)Nc3cccc(CCc4ccncc4)c32)cc1 | 2.17% | 4.12% | 11.4% | -0.82% | 13.7% | 1.54% | 1.46% | 3.22% | 2.2% | -0.07% | -2.61% | -0.38% | 0.01% | 6.21% | 9.58% | 8.14% | 12.9% |
| N#Cc1ccc2c(-c3ccnc(NC4CC4)n3)c(-c3ccc(F)cc3)nn2c1 | 0.69% | 2.22% | 3.79% | -2.8% | 1.15% | 2.6% | 5.81% | 2.7% | 4.72% | -0.7% | -2.54% | 0.03% | -0.5% | 2.1% | -2.22% | 1.24% | -0.08% |
| NS(=O)(=O)c1ccc(N/N=C2\C(=O)Nc3ccc(C(=O)NCc4ccncc4)cc32)cc1 | 8.28% | 4.07% | 17.1% | 2.55% | 3.8% | 14.8% | 56.7% | 15.1% | 56.3% | 0.58% | -3.37% | -2.46% | 1.57% | 5.05% | 11.6% | 6.07% | 30.8% |
| O=C(O[C@H]1CN[C@H](C#Cc2cc3ncnc(Nc4ccc5c(ccn5Cc5cc(F)ccc5F)c4)c3s2)C1)N1CCOCC1 | 3.08% | 0.85% | 8.22% | 0.89% | 2.72% | 6% | 6.76% | 6.11% | 6.31% | 1.88% | -3.01% | 3.45% | 2.43% | 3.48% | 6.3% | 3.23% | 5.91% |
